Laboratory results reported in PubChem BioAssay.
Inconclusive results are not listed. Calls of active or inactive are those of the source.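 How the source made its calls, unless noted: active means normalized viability below 100% at a tested concentration; inactive means the rest.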

Columns and labels:
[1] = viability loss in pontine glioma line – cell-based, SU-DIPG-XVII, MIPE5.0, CellTiter-Glo, qHTS, dose response (AID 1347060; cut-off not given, nearly all actives have AC50 up to about 26 µM;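 further: cells exposed to compound for 48 hours before viability readout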); details: CellTiter-Glo ATP luminescence
[2] = viability loss in pontine glioma line – cell-based, JHH-DIPG-1, MIPE4.0, CellTiter-Glo, qHTS, dose response (AID 1347062; cut-off not given, nearly all actives have AC50 up to about 27 µM;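 further: cells exposed to compound for two days before readout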); details: JHH-DIPG-1 viability, CellTiter-Glo ATP luminescence
[3] = viability loss in pontine glioma line – cell-based, SU-DIPG-IV, MIPE4.0, CellTiter-Glo, qHTS, dose response (AID 1347063; cut-off not given, nearly all actives have AC50 up to about 30 µM;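 further: compound exposure lasted 48 hours before the viability readout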); details: CellTiter-Glo ATP luminescence
[4] = viability loss in pontine glioma line – cell-based, SU-DIPG-XXV, MIPE5.0, CellTiter-Glo, qHTS, dose response (AID 1347065; cut-off not given, nearly all actives have AC50 up to about 26 µM;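 further: cells exposed to compound for 48 hours before ATP readout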); details: CellTiter-Glo ATP luminescence
[5] = growth inhibition of DIPG cells – cell-based, MIPE4.0 library, CellTiter-Glo luminescence, qHTS (AID 1347066; cut-off not given, nearly all actives have AC50 up to about 30 µM;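 further: cells exposed to compound for 48 hours before readout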); details: SU-DIPG-VI viability, CellTiter-Glo ATP luminescence
[6] = JHH-DIPG-1 glioma cell viability, MIPE5.0 library, CellTiter-Glo luminescence, qHTS (AID 1347067; cut-off not given, nearly all actives have AC50 up to about 26 µM;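 further: cells exposed to compound for 48 hours before readout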); details: JHH-DIPG-1 glioma viability, CellTiter-Glo ATP luminescence
[7] = viability loss with induced miR-34 in A549 – imaging, A549 dox-inducible miR-34, nuclei and caspase counts, primary screen (AID 1347080;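 active means compounds whose cell count with miR-34 switched on is under 0.7 times the count with it off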); details: A549 miR-34 inducible, Hoechst nuclei count, 48 h
[8] = compounds altering HSF1 focus formation in cells – imaging, Selleck Cancer Library (AID 1347162; in the data active means plate-normalised HSF1 focus index below about 0.46); details: human cells, HSF1 nuclear foci imaging, at 10 µM; SSMD: measured here: HSF1 foci SSMD mean; cell count: measured here: cell number; plate-normalised HSF1 focus index: stronger effect = lower value
[9] = MELAS cybrid and Rieske KO viability enhancers – cell-based, MELAS cybrids, Rieske KO mouse fibroblasts, CellTiter-Glo, primary screen (AID 1508586;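 active means mean z-score across replicates of 1.96 or higher in either the MELAS or the Rieske mutant cell line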;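 further: z relative to plate mean and SD of compound and empty wells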); details: low glucose
[10] = drug combination growth inhibition, ovarian cancer – cell-based, oncology-focused library, rucaparib conditional, profiling panel (AID 1508598); details: patient-derived ovarian cancer cells, CellTiter-Glo viability, 144 h, stronger effect = lower value
[11] = growth inhibition of DIPG cells – cell-based, MIPE5.0 library, qHTS (AID 1347068; cut-off not given, nearly all actives have IC50 up to about 30 µM;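 further: cells exposed to compound for 48 hours before viability readout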); details: SU-DIPG-XXV viability
[12] = stronger effect = lower value, cell number ratio, induced over uninduced
[13] = measured here: relative caspase fold change +Dox/-Dox
[14] = measured here: total cells with miR-34 induction, stronger effect = lower value
[15] = measured here: total cells without miR-34 induction
[16] = MELAS cybrid survival, CellTiter-Glo 48 h, stronger effect = higher value
[17] = Rieske KO mouse fibroblast survival, CellTiter-Glo 72 h
[18] = at 0.000305 µM, OCI-C5x cells, with rucaparib 10 µM, 100% = cells with rucaparib alone
[19] = at 0.000305 µM, OCI-C5x cells, without rucaparib
[20] = at 0.000305 µM, OCI-P5x cells, with rucaparib 20 µM, 100% = cells with rucaparib alone
[21] = at 0.000305 µM, OCI-P5x cells, without rucaparib
[22] = at 0.00122 µM, OCI-C5x cells, with rucaparib 10 µM, 100% = cells with rucaparib alone
[23] = at 0.00122 µM, OCI-C5x cells, without rucaparib
[24] = at 0.00122 µM, OCI-P5x cells, with rucaparib 20 µM, 100% = cells with rucaparib alone
[25] = at 0.00122 µM, OCI-P5x cells, without rucaparib
[26] = at 0.00488 µM, OCI-C5x cells, with rucaparib 10 µM, 100% = cells with rucaparib alone
[27] = at 0.00488 µM, OCI-C5x cells, without rucaparib
[28] = at 0.00488 µM, OCI-P5x cells, with rucaparib 20 µM, 100% = cells with rucaparib alone
[29] = at 0.00488 µM, OCI-P5x cells, without rucaparib
[30] = at 0.0195 µM, OCI-C5x cells, with rucaparib 10 µM, 100% = cells with rucaparib alone
[31] = at 0.0195 µM, OCI-C5x cells, without rucaparib
[32] = at 0.0195 µM, OCI-P5x cells, with rucaparib 20 µM, 100% = cells with rucaparib alone
[33] = at 0.0195 µM, OCI-P5x cells, without rucaparib
[34] = at 0.0781 µM, OCI-C5x cells, with rucaparib 10 µM, 100% = cells with rucaparib alone
[35] = at 0.0781 µM, OCI-C5x cells, without rucaparib
[36] = at 0.0781 µM, OCI-P5x cells, with rucaparib 20 µM, 100% = cells with rucaparib alone
[37] = at 0.0781 µM, OCI-P5x cells, without rucaparib
[38] = at 0.313 µM, OCI-C5x cells, with rucaparib 10 µM, 100% = cells with rucaparib alone
[39] = at 0.313 µM, OCI-C5x cells, without rucaparib
[40] = at 0.313 µM, OCI-P5x cells, with rucaparib 20 µM, 100% = cells with rucaparib alone
[41] = at 0.313 µM, OCI-P5x cells, without rucaparib
[42] = at 1.25 µM, OCI-C5x cells, with rucaparib 10 µM, 100% = cells with rucaparib alone
[43] = at 1.25 µM, OCI-C5x cells, without rucaparib
[44] = at 1.25 µM, OCI-P5x cells, with rucaparib 20 µM, 100% = cells with rucaparib alone
[45] = at 1.25 µM, OCI-P5x cells, without rucaparib
[46] = at 5 µM, OCI-C5x cells, with rucaparib 10 µM, 100% = cells with rucaparib alone
[47] = at 5 µM, OCI-C5x cells, without rucaparib
[48] = at 5 µM, OCI-P5x cells, with rucaparib 20 µM, 100% = cells with rucaparib alone
[49] = at 5 µM, OCI-P5x cells, without rucaparib

Cn1cncc1[C@@](N)(c1ccc(Cl)cc1)c1ccc2c(c1)c(-c1cccc(Cl)c1)cc(=O)n2C
inactive: fold change [7, 12] 1.1 | plate-normalised HSF1 focus index [8] 0.564 | z-score [9, 16] -0.557 | viability [10, 18] 113% | viability [10, 19] 115% | viability [10, 20] 102% | viability [10, 21] 113% | viability [10, 22] 118% | viability [10, 23] 111% | viability [10, 24] 103% | viability [10, 25] 109% | viability [10, 26] 115% | viability [10, 27] 122% | viability [10, 28] 107% | viability [10, 29] 107% | viability [10, 30] 114% | viability [10, 31] 123% | viability [10, 34] 111% | viability [10, 35] 121% | viability [10, 38] 113% | viability [10, 42] 101% | viability [10, 43] 104%
4560: cell count [7, 15]
active: AC50 [1] 33.2 µM | AC50 [2] 23.5 µM | AC50 [3] 8.33 µM | AC50 [4] 16.6 µM | AC50 [5] 18.7 µM | AC50 [6] 18.6 µM | viability [10, 32] 98.9% | viability [10, 33] 85.9% | viability [10, 36] 92.4% | viability [10, 37] 67.4% | viability [10, 39] 99.3% | viability [10, 40] 74.4% | viability [10, 41] 66.7% | viability [10, 44] 23.5% | viability [10, 45] 28.3% | viability [10, 46] 1.75% | viability [10, 47] 5.47% | viability [10, 48] 0.988% | viability [10, 49] 1.42%
-8.89: SSMD [8]
0.725: fold change [7, 13]
5030: cell count [7, 14]
-0.393: z-score [9, 17]
4640: cell count [8]

O=C(O)c1ccc2c(c1)nc(Nc1cccc(Cl)c1)c1ccncc12
active: AC50 [1] 8.33 µM | AC50 [2] 16.6 µM | AC50 [3] 7.43 µM | AC50 [4] 4.68 µM | AC50 [6] 2.95 µM | IC50 [11] 7.42 µM | viability [10, 24] 98.4% | viability [10, 28] 94% | viability [10, 30] 98% | viability [10, 32] 96% | viability [10, 34] 99.7% | viability [10, 36] 98.9% | viability [10, 38] 96.1% | viability [10, 40] 94.3% | viability [10, 42] 68.3% | viability [10, 43] 91.5% | viability [10, 44] 74.7% | viability [10, 45] 89.4% | viability [10, 46] 43.6% | viability [10, 47] 88.1% | viability [10, 48] 33.3% | viability [10, 49] 35.6%
0.974: fold change [7, 13]
0.462: SSMD [8]
7390: cell count [8]
5180: cell count [7, 14]
-0.116: z-score [9, 17]
6500: cell count [7, 15]
inactive: fold change [7, 12] 0.797 | plate-normalised HSF1 focus index [8] 1.02 | z-score [9, 16] -0.486 | viability [10, 18] 103% | viability [10, 19] 125% | viability [10, 20] 103% | viability [10, 21] 105% | viability [10, 22] 119% | viability [10, 23] 130% | viability [10, 25] 111% | viability [10, 26] 106% | viability [10, 27] 118% | viability [10, 29] 104% | viability [10, 31] 126% | viability [10, 33] 115% | viability [10, 35] 116% | viability [10, 37] 110% | viability [10, 39] 115% | viability [10, 41] 107%
